According to PubChem BioAssay (NCATS):
Records with an inconclusive call do not appear. Calls of active or inactive are those of the source. Calls come from the whole dose curve; as a rule, active = well fitted curve in the direction sought with a large enough effect; inconclusive = small, poorly fitted or top-dose-only effect, or another doubt; inactive = no such curve, though single readings can be large; an effect the other way counts as inactive or inconclusive.

How the values were obtained:
[1] = test system: HACAT; experiment: qHTS assay to identify novel small-molecules to repurpose for Merkel cell carcinoma treatment (AID 1296009); settings: MCC and control cell lines, CellTiter-Glo viability, 72 h; at 44.8 µM (top of the series) unless noted; note: nearly all actives have a fitted effect of over 60% in size
Summary of the method: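 After compound transfer in DMSO, plates were kept 72 hr at 37 degree celsius. Luminescent ATP signal from CellTiter-Glo served as viability measure, normalized against DMSO and no-cell controls.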

[2] = test system: C33A; experiment: Primary qHTS to identify gynecologic anti-cancer compounds using libraries of approved drugs and bioactive compounds (AID 1345084); settings: Gynecologic cancer cell panel viability, ATPlite luminescence, 48 h; series mostly up to 57.5 µM; note: nearly all actives have a fitted effect of over 55% in size
Summary of the method: (§1)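 48 h compound exposure at 37 C, 5% CO2; five-point qHTS. ATPlite luminescence readout of cell ATP.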

[3] = test system: CAOV3; experiment: as above; settings: Gynecologic cancer cell panel viability, ATPlite luminescence, 48 h; series mostly up to 57.5 µM
Summary of the method: as §1

[4] = test system: CASKI; experiment: as above; settings: Gynecologic cancer cell panel viability, ATPlite luminescence, 48 h; series mostly up to 57.5 µM
Summary of the method: as §1

[5] = test system: Es-2; experiment: as above; settings: Gynecologic cancer cell panel viability, ATPlite luminescence, 48 h; series mostly up to 57.5 µM
Summary of the method: as §1

[6] = test system: HeLa; experiment: as above; settings: Gynecologic cancer cell panel viability, ATPlite luminescence, 48 h; series mostly up to 57.5 µM
Summary of the method: as §1

[7] = test system: Hek293T; experiment: as above; settings: Gynecologic cancer cell panel viability, ATPlite luminescence, 48 h, control line for the selectivity index; series mostly up to 57.5 µM
Summary of the method: as §1

[8] = test system: JEG-3; experiment: as above; settings: Gynecologic cancer cell panel viability, ATPlite luminescence, 48 h; series mostly up to 57.5 µM
Summary of the method: as §1

[9] = test system: OV90; experiment: as above; settings: Gynecologic cancer cell panel viability, ATPlite luminescence, 48 h; series mostly up to 57.5 µM
Summary of the method: as §1

[10] = test system: PA-1; experiment: as above; settings: Gynecologic cancer cell panel viability, ATPlite luminescence, 48 h; series mostly up to 57.5 µM
Summary of the method: as §1

[11] = test system: Tov-21-G; experiment: as above; settings: Gynecologic cancer cell panel viability, ATPlite luminescence, 48 h; series mostly up to 57.5 µM
Summary of the method: as §1

[12] = test system: Tov112D; experiment: as above; settings: Gynecologic cancer cell panel viability, ATPlite luminescence, 48 h; series mostly up to 57.5 µM
Summary of the method: as §1

[13] = test system: SKOV3; experiment: as above; settings: Gynecologic cancer cell panel viability, ATPlite luminescence, 48 h; series mostly up to 57.5 µM
Summary of the method: as §1

Measured: Potency

CC/C=C/C=C/C1(C)OC(CC(CO)OC)=CC1=O (configuration not stated)
not listed: [13]
inactive: all other assays above

COc1ccc(C(=O)CC(=O)O)c2c1C=CC(C)(C)O2
not listed: [13]
inactive: all other assays above

CC1(C)CC[C@]2(C(=O)O)CC[C@]3(C)C(=CCC4[C@@]5(C)CC[C@H](O)C(C)(C)C5CC[C@]43C)C2C1 (some centres not stated)
inactive: [1] inactive [at 17.4 µM] | [2] | [3] | [4] | [5] | [6] | [7] | [8] | [9] | [13] | [11] | [12]

OC[C@H]1O[C@@H](Oc2cc(O)cc(-c3cc4ccc(O[C@@H]5O[C@H](CO)[C@@H](O)[C@H](O)[C@H]5O)cc4o3)c2)[C@H](O)[C@@H](O)[C@@H]1O
inactive: [1] inactive [at 17.4 µM] | [2] | [3] | [4] | [5] | [6] | [7] | [8] | [9] | [10] | [11] | [12]

Cc1ccc(COC(=O)N2CC[C@@H](CNc3ncccn3)[C@@H](F)C2)cc1
not listed: [13]
inactive: all other assays above

CC(C)c1ccc2c(c1)C(O)CC1C(C)(CO)CCCC21C (configuration not stated)
not listed: [13]
inactive: all other assays above

COc1ccccc1Oc1c(NS(=O)(=O)c2ccc(C)cn2)nc(-c2ccncc2)nc1OC
not listed: [13]
inactive: all other assays above

CCN1CCN(C(=O)N[C@@H](C(=O)N[C@@H]2C(=O)N3[C@@H]2SC(C)(C)[C@@H]3C(=O)O)c2ccccc2)C(=O)C1=O
not listed: [13]
inactive: all other assays above

COC(=O)C1=CO[C@@H](O[C@@H]2O[C@H](CO)[C@@H](O)[C@H](O)[C@H]2O)[C@@H]2[C@@H](CO)[C@@H](O)C(O)[C@H]12 (some centres not stated)
inactive: [1] inactive [at 17.4 µM] | [2] | [4] | [5] | [6] | [7] | [8] | [9] | [10] | [13] | [11] | [12]

CC(C)c1c(NC(=O)Nc2ccc(Cl)cc2)c(=O)n(-c2ccccc2)n1C
not listed: [3]
inactive: all other assays above

CC(=O)OCC1=CCC2C(C)(C)CCCC2(C)C12CCC(C)(CC(=O)O)O2 (configuration not stated)
not listed: [8]
inactive: all other assays above

Fc1ccccc1-c1nc2ccn(Cc3ccc(-c4ccc(C(F)(F)F)cc4C(F)(F)F)nn3)cc-2n1
not listed: [10] | [13]
inactive: all other assays above

Cc1nc(-c2cccnc2)sc1C(=O)Nc1ccccc1-c1cn2c(CN3CCOCC3)csc2n1
not listed: [4]
inactive: all other assays above

COc1cc(C)c(C(=O)O[C@@H]2[C@H](O)[C@@H](CO)O[C@H]2n2ccc(=O)[nH]c2=O)c(OC)c1
inactive: [1] inactive [at 17.4 µM] | [2] | [4] | [5] | [6] | [7] | [8] | [9] | [10] | [13] | [11] | [12]
